High-throughput results from PubChem.
The list is not random: actives were taken first. Their share in the collection is about 21%.
Pf growth 96h: Primary qHTS for delayed death inhibitors of the malarial parasite plastid, 96 hour incubation; P. falciparum luciferase reporter growth, 96 h; Potency, µM (series often up to 28.7 µM), for the others: at the top dose activity change, negative = inhibition, hits mostly inhibitors; hit rate 6.9% among 320,000; also: potency is read from the fitted curve at half-maximal effect; % is scaled to controls: 0 for no effect and ±100 for the full control effect
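Erythrocytes infected with luciferase-expressing P. falciparum were dispensed at 2% hematocrit and 0.05% parasitemia (final), then incubated with compounds 96 hours at 37 C in 5% CO2. Luminescence after detection reagent addition reported growth.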
Shiga toxin inh: A qHTS for Small Molecule Inhibitors of Shiga Toxin | hit rate 9.2% among 290,000 | Vero cells, Shiga toxin protein synthesis inhibition reporter | inhibition, % at 38.7 µM; in the data active = inhibition mostly above about 28%, no sharp cut-off; inactive = mostly below about 43%; also: 0% is about no effect
Pf growth 48h: Primary qHTS for delayed death inhibitors of the malarial parasite plastid, 48 hour incubation. Potency, µM (titrated, usually from 28.7 µM), for the others: top-dose activity change, negative = inhibition, actives largely listed as inhibitors. hit rate 5.9% among 310,000. P. falciparum luciferase growth in erythrocytes, 48 h. AID 504832, 2011; also: potency is read from the fitted curve at half-maximal effect; % is scaled to controls: 0 for no effect and ±100 for the full control effect
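Here the parasites carry a stable luciferase gene and grow inside erythrocytes in Albumax-based RPMI medium with compound for one erythrocytic cycle. Activity is scored as loss of luminescent signal.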
Giardia FBPA inh: qHTS Assay for Inhibitors of Fructose-1,6-bisphosphate Aldolase from Giardia Lamblia; purified Giardia FBPA; Potency, µM (titrated, usually from 59.6 µM), for the others: at the highest dose activity, negative = inhibition, hits mostly inhibitors; hit rate 0.71% among 290,000; AID 2451, 2010; also: potency is read from the fitted curve at half-maximal effect; % is scaled to controls: 0 for no effect and ±100 for the full control effect; nearly all actives have a fitted effect of over 55% in size
Target sequence (A8B2U2 whole entry, looked up): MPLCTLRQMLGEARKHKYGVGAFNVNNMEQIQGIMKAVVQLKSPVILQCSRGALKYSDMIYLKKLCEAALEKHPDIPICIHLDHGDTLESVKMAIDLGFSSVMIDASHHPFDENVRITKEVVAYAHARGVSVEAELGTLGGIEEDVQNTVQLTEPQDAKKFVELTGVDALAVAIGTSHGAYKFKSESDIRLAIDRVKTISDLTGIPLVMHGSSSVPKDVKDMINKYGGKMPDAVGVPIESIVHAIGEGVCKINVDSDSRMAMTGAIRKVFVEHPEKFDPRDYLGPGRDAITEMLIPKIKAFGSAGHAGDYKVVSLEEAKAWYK
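40 nM FBPA preincubated 10 min at RT with compound (up to 57.5 uM final), then substrate plus GAPDH/TPI/NAD/arsenate coupling and diaphorase/resazurin added. Fluorescence read after 20 min at RT, 525/598 nm.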
NS1 inh: qHTS Assay for Inhibitors of Influenza NS1 Protein Function; hit rate 0.4% among 270,000; Potency, µM (highest dose often 46.1 µM), without a hit: at the top dose activity, positive = more growth; AID 2326, 2010; calls by dose curve; also: potency is read from the fitted curve at half-maximal effect; actives are rising curves; nearly all actives have a fitted effect of over 50% in size
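In this qHTS, NS1 from influenza A is expressed in budding yeast, where it slows growth. Cells are switched from glucose to 2% galactose medium (pH 6.0, -URA), treated with compound, and growth recovery is read at OD600.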
CHX counter: Cycloheximide Counterscreen for Small Molecule Inhibitors of Shiga Toxin. AID 2314, 2010. hit rate 12% among 300,000. max response, %. cell reporter, cycloheximide protein synthesis inhibition counterscreen; in the data active = max response mostly above about 13%, no sharp cut-off; inactive = mostly below about 14%; also: read at 38.3 µM for the half of the compounds with a filed dose; 0% is about no effect
* = called active by the depositor; ? = inconclusive; / = not tested or not shown. Unless noted, calls follow the shape of the dose curve; as a rule, active = well fitted curve in the direction sought with a large enough effect; inconclusive = small, poorly fitted or top-dose-only effect, or another doubt; inactive = no such curve, though single readings can be large; an effect the other way counts as inactive or inconclusive.

SMILES | Pf growth 96h | Shiga toxin inh | Pf growth 48h | Giardia FBPA inh | NS1 inh | CHX counter
Cc1ccccc1Nc1nc(-c2sc(NC(=O)c3ccc([N+](=O)[O-])cc3)nc2C)cs1 | 13µM* | 39 | ? | -14% | 6% | 16*
NS(=O)(=O)c1ccc(NC(=O)CSc2nc(Nc3ccccc3)nc(N3CCOCC3)n2)cc1 | 34% | -5 | ? | / | 15% | 1
CCC(C)c1ccc(NC(=S)Nc2ccc(OC)cc2C)cc1 (centres undefined) | ? | 62* | -2% | 12% | 21% | 30*
COc1cccc(NS(=O)(=O)c2ccc3[nH]cc(C(=O)NC4CC4)c(=O)c3c2)c1 | ? | 0 | ? | 15% | 8% | -2
CCCC(=O)Nc1ccc(N2CCCCC2)cc1 | / | 110* | 68% | -3% | -5% | 25*
CCc1nc(NC(C)(C)C)c2cnn(-c3ccccc3)c2n1 | -6% | 99* | 51% | -10% | -2% | 41*
COc1cccc(NC(=O)c2ccc3c(c2)C(=O)N(CC2CCCO2)C3=O)c1 (centres undefined) | 65% | 40 | 24% | -5% | -9% | 30*
NCCc1ccc(O)c(O)c1 | ? | 9 | ? | ? | 0% | -1
CCCCNc1ncnc2c1cnn2-c1ccc(Cl)cc1 | 128% | 72* | 45% | -14% | -10% | 51*
O=C1NC(=S)CN1c1ccccc1 | 20% | 7 | 3% | ? | 4% | -3
COc1cccc(/C=N/Nc2nc(N3CCCC3)nc(N3CCCC3)n2)c1O | -17% | 23 | ? | -4% | -8% | 3
COc1ccc(C2CC(c3ccccc3)=NN2c2ccc(S(N)(=O)=O)cc2)cc1OC (centres undefined) | ? | -11 | ? | -12% | 14% | 7
COc1cccc(F)c1C(C[N+](=O)[O-])c1c(N)n(C)c(=O)n(C)c1=O (centres undefined) | 13µM* | -17 | ? | -4% | -88% | -5
COc1ccc(C(=O)COC(=O)CCCn2c(=O)oc3ccccc32)cc1 | -2% | -11 | 9% | 3% | -18% | 1
Cn1c(=O)oc2cc(S(=O)(=O)NCCC(=O)Nc3ccc4c(c3)OCCO4)ccc21 | / | 14 | 4% | -1% | 4% | 20*
O=C(CN1CCN(c2cccc(Cl)c2)CC1)NC1CCCc2ccccc21 (centres undefined) | 6% | 3 | 9% | 0% | -11% | -2
CC(C)n1cnc2c(Nc3cccc(F)c3)nc(NCCO)nc21 | ? | 25 | ? | -8% | -6% | 19*
C/C(N)=C(/C#N)C(=O)COC(=O)c1oc2ccccc2c1COC(C)C | ? | -4 | -10% | 2% | / | -5
O=C1Oc2ccccc2C(=O)/C1=C\N1CCN(c2ccccc2)CC1 | 8% | 10 | 5% | 4% | / | 26*
CCOC(=O)Cc1csc(NC(=O)COc2cc(C)cc(C)c2)n1 | 43% | 9 | -2% | 0% | 1% | -3
Cc1ccc(C(=O)OCC(=O)N(CC(C)C)c2c(N)n(Cc3ccccc3)c(=O)[nH]c2=O)o1 | 4% | / | 4% | / | / | /
CCN(CC)c1nc2ccccc2n(Cc2cccc(OC)c2)c1=O | 1.5µM* | -5 | ? | 6% | -28% | 4
Cc1ccc(-c2nc3ccccc3nc2NN)cc1 | 284% | 53* | 449% | -8% | -4% | 41*
O=C(COc1ccc2c3c(c(=O)oc2c1)CCC3)Nc1ccccn1 | 189% | 19 | 128% | / | 1% | 20*
Cc1ccc2cc(CN(C(=O)c3ccco3)c3ccccc3)c(=O)[nH]c2c1 | ? | 30 | -10% | -22% | 6% | 23*
O=C(COc1ccc(F)c(Cl)c1)N1CCCCCCC1 | -21% | 12 | 66% | 16% | 9% | 7
